Screening data deposited in PubChem BioAssay by The Scripps Research Institute Molecular Screening Center.
GPR151 activ = activators of human GPR151, primary screen, cell-based, PathHunter beta-arrestin, luminescence; PathHunter beta-arrestin GPR151 cells; activation, % at 11.2 µM; 650,000 compounds, 1% hits; AID 1508602, 2020; G-protein coupled receptor 151 (Homo sapiens), Q8TDV0; in the data active = activation above about 4.9%;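 also: 0% = median of compound wells and 100% = cells with positive control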
Target sequence (Q8TDV0 whole entry, looked up): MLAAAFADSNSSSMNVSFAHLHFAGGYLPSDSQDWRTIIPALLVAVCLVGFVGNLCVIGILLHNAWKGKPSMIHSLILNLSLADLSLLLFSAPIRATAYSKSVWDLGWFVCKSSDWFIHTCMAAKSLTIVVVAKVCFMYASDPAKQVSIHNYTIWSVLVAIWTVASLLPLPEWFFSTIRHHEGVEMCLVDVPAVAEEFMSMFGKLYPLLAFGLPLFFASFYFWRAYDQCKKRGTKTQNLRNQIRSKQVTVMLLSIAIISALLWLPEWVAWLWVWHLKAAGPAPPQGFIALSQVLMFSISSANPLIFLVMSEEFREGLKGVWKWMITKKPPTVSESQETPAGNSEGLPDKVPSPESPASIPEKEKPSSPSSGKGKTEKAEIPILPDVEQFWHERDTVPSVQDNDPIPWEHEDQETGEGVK
MITF inh = MITF inhibitors, primary screen, biochemical, AlphaScreen, human; 650,000 compounds, 0.91% hits; inhibition, % at 2.6 µM; AlphaScreen MITF homodimerization, bead proximity signal; Microphthalmia-associated transcription factor (Homo sapiens), O75030; in the data active = inhibition above about 50%;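 also: 0% = vehicle wells with protein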
TEAD-YAP inh = TEAD-YAP interaction inhibition, primary screen, TEAD-YAP interaction inhibitor project, luminescence, HEK-TIYL cells. inhibition, % at 9.12 µM. TEAD-Gal4/YAP UAS-luciferase luminescence. 640,000 compounds, 1.4% hits; in the data active = inhibition above about 32%;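 also: 0% = median of test compound wells and 100% = reference inhibitor wells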
FBW7 act = FBW7 E3 ligase activators, primary screen, biochemical, AlphaScreen, human | 650,000 compounds, 0.13% hits | normalized activity (activation), % at 26.1 µM | AlphaScreen FBW7–phospho-cyclin E peptide binding, activator screen | F-box/WD repeat-containing protein 7 (Homo sapiens), Q969H0; in the data active = normalized activity above about 1.9%;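 also: purified mutant Fbw7 with reduced substrate affinity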
Numbers without * were called inactive. Compounds with a hit are over-represented: about 3.5% of the library has one in this group of screens.

SMILES | GPR151 activ | MITF inh | TEAD-YAP inh | FBW7 act
COc1ccc(Cl)cc1NC(=O)c1ccccc1N(C)S(=O)(=O)c1ccccc1 | -0.7 | 5.4 | -12.6 | 0.7
C=CCc1ccc(O)c(-c2cc(CC=C)ccc2O)c1 | 0.4 | 13.8 | 0.1 | 0.5
COc1cc(NS(=O)(=O)c2ccc3c(c2)Cc2ccccc2-3)cc(OC)c1OC | 4.9 | 9.1 | 41.7* | -0.1
COc1cc(OC)c(NC(=O)c2cc3c(CO)cnc(C)c3oc2=O)cc1Cl | 1.2 | 15.9 | -0.3 | -0.1
O=C(NC1CCCC1)c1ccc(N2CCC(NCC3COCCO3)CC2)cc1 (stereo not given) | 1.4 | 4.8 | -0.9 | 0.0
O=C(Nc1ncc(Cc2ccccc2Cl)s1)c1cccc2ccccc12 | -0.6 | -14.9 | 35.2* | -0.1
Cc1ccc2nc(-c3cc(Cl)c(N)c(Cl)c3)sc2c1 | -0.7 | 2.6 | -46.5 | 0.0
COc1ccc(NC(=O)C2(C)CC3c4ccccc4C2c2ccccc23)cc1 (stereo not given) | 1.5 | 7.9 | -0.5 | 1.9*
COC(=O)c1c(C)oc2ccc(NS(=O)(=O)c3ccc(OC)cc3)cc12 | -0.4 | -22.1 | 72.4* | -0.1
Cc1ccccc1C(=O)Nc1noc2ccccc12 | -12.5 | -1.5 | 43.3* | -0.1
Cn1c(=N)n(CC(=O)c2ccccc2)c2ccccc21 | -1.0 | 4.7 | 44.9* | 0.4
c1ccc(-c2csc3ncnc(NCc4ccco4)c23)cc1 | 2.2 | 16.4 | 33.7* | -0.1
COC(=O)c1ccc2c(=O)n(CC3CCCO3)c(SCC(=O)Nc3ccc(C)cc3)nc2c1 (stereo not given) | 1.8 | 0.0 | 3.9 | 0.0
CC(C)c1ccc(OCC(=O)Nc2nccs2)cc1 | -2.9 | 8.4 | 80.6* | 0.0
CC(C)C(NC(=O)C1CCOC1)c1nnc2n1CCN(Cc1ccco1)CC2 (stereo not given) | 1.0 | -5.9 | 3.8 | -0.1
CC1CCCCN1C(=O)CSc1nnc(-c2ccc(O)cc2)o1 (stereo not given) | -0.8 | -6.5 | 48.8* | 0.1
Cc1ccc(NC(=O)CC2Sc3ccccc3NC2=O)c([N+](=O)[O-])c1 (stereo not given) | 1.3 | 2.2 | 48.1* | -0.2
